Results on one molecule are retold here after the supplement of paper PMC8728848.

Holding throughout (assay): glycan array binding signal (z-score within array); higher = stronger binding
What all share (conditions): glycan notation: IUPAC condensed, linker removed

Test [1] concerns the target Fuc(a1-2)Gal(b1-3)GalNAc(b1-3)Gal(a1-4)Gal(b1-4)Glc. The gist of the method: (§1)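 Arrays were curated from the Consortium for Functional Glycomics database, 3228 in total, and kept only where the protein sequence was available. Binding is expressed as a within-array Z-score. This score was averaged across arrays of the same protein sequence at different concentrations or buffers and across linkers, and negative values can be read as non-binding.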

In test [2] the target is Fuc(a1-2)Gal(b1-3)GlcNAc6S. The procedure, abridged: as §1
The target of test [3] is Fuc(a1-2)Gal(b1-3)[Fuc(a1-4)]GlcNAc(b1-2)Man(a1-3)[Fuc(a1-2)Gal(b1-3)[Fuc(a1-4)]GlcNAc(b1-2)Man(a1-6)]Man(b1-4)GlcNAc(b1-4)[Fuc(a1-6)]GlcNAc(b1-4)[Fuc(a1-6)]GlcNAc. The gist of the method: as §1
The target in test [4] is Fuc(a1-2)Gal(b1-4)GlcNAc(b1-3)Gal(b1-4)GlcNAc(b1-3)Gal(b1-4)GlcNAc. The gist of the method: as §1
Test [5] concerns the target Fuc(a1-2)Gal6S(b1-4)Glc6S. The gist of the method:
as §1

A further test has as its target Fuc(a1-2)[Gal(a1-3)]Gal. The procedure, abridged:
as §1

Test [6] has as its target Fuc(a1-2)[GalNAc(a1-3)]Gal(b1-4)[Fuc(a1-3)]GlcNAc(b1-3)GalNAc. The gist of the method:
as §1

Test [7] concerns the target Fuc(a1-3)[Gal3S(b1-4)]GlcNAc6S. The gist of the method: as §1
The next test addresses Fuc(a1-4)GlcNAc. The procedure, abridged: as §1
Test [8] concerns the target Gal(a1-3)Gal(b1-4)GlcNAc(b1-2)Man(a1-3)[Gal(a1-3)Gal(b1-4)GlcNAc(b1-2)Man(a1-6)]Man(b1-4)GlcNAc(b1-4)GlcNAc. The gist of the method:
as §1

In test [9] the target is Gal(a1-3)Gal(b1-4)[Fuc(a1-3)]GlcNAc(b1-2)Man(a1-3)[Gal(a1-3)Gal(b1-4)[Fuc(a1-3)]GlcNAc(b1-2)Man(a1-6)]Man(b1-4)GlcNAc(b1-4)GlcNAc. The procedure, abridged:
as §1

The target of the next test is Gal(a1-3)GalNAc. The procedure, abridged: as §1
Test [10] has as its target Gal(a1-4)Gal(b1-4)GlcNAc(b1-2)Man(a1-3)[Gal(a1-4)Gal(b1-4)GlcNAc(b1-2)Man(a1-6)]Man(b1-4)GlcNAc(b1-4)GlcNAc. The gist of the method:
as §1

The target in test [11] is Gal(a1-4)Gal(b1-4)GlcNAc(b1-3)Gal(b1-4)Glc. The procedure, abridged: as §1
Test [12] concerns the target Gal(b1-3)GlcNAc(b1-3)Gal(b1-4)GlcNAc(b1-2)[Gal(b1-3)GlcNAc(b1-3)Gal(b1-4)GlcNAc(b1-6)]Man(a1-6)[Gal(b1-3)GlcNAc(b1-3)Gal(b1-4)GlcNAc(b1-2)Man(a1-3)]Man(b1-4)GlcNAc(b1-4)[Fuc(a1-6)]GlcNAc. The gist of the method: as §1
For test [13], the target named is Gal(b1-4)GalNAc(b1-3)[Fuc(a1-2)]Gal(b1-4)GlcNAc. The gist of the method:
as §1

Test [14] concerns the target Gal(b1-4)GlcNAc(b1-2)[Gal(b1-4)GlcNAc(b1-6)]Man(a1-6)[Gal(b1-4)GlcNAc(b1-2)Man(a1-3)]Man(b1-4)GlcNAc(b1-4)[Fuc(a1-6)]GlcNAc. The gist of the method: as §1
The target of test [15] is Gal(b1-4)GlcNAc(b1-3)Gal(b1-3)GalNAc. The gist of the method: as §1
Test [16] has as its target Gal(b1-4)GlcNAc(b1-3)Gal(b1-4)GlcNAc(b1-2)Man(a1-3)[Gal(b1-4)GlcNAc(b1-3)Gal(b1-4)GlcNAc(b1-2)Man(a1-6)]Man(b1-4)GlcNAc(b1-4)GlcNAc. The procedure, abridged: as §1
Test [17] deals with Gal(b1-4)GlcNAc(b1-3)Gal(b1-4)GlcNAc(b1-2)Man(a1-3)[Gal(b1-4)GlcNAc(b1-3)Gal(b1-4)GlcNAc(b1-2)Man(a1-6)]Man(b1-4)GlcNAc(b1-4)[Fuc(a1-6)]GlcNAc. The procedure, abridged: as §1
In test [18] the target is Gal(b1-4)GlcNAc(b1-3)Gal(b1-4)GlcNAc(b1-3)Gal(b1-4)GlcNAc(b1-2)[Gal(b1-4)GlcNAc(b1-3)Gal(b1-4)GlcNAc(b1-3)Gal(b1-4)GlcNAc(b1-6)]Man(a1-6)[Gal(b1-4)GlcNAc(b1-3)Gal(b1-4)GlcNAc(b1-3)Gal(b1-4)GlcNAc(b1-2)Man(a1-3)]Man(b1-4)GlcNAc(b1-4)[Fuc(a1-6)]GlcNAc. The gist of the method: as §1
For test [19], the target named is Gal(b1-4)GlcNAc(b1-3)Gal(b1-4)GlcNAc(b1-3)Gal(b1-4)GlcNAc(b1-3)Gal(b1-4)GlcNAc(b1-2)Man(a1-3)[Gal(b1-4)GlcNAc(b1-3)Gal(b1-4)GlcNAc(b1-3)Gal(b1-4)GlcNAc(b1-3)Gal(b1-4)GlcNAc(b1-2)Man(a1-6)]Man(b1-4)GlcNAc(b1-4)GlcNAc. The procedure, abridged:
as §1

Only a selection was taken, and the strongest signals are over-represented in it overall.

B1: PX9961A-pdi-456-24-456 (Parabacteroides distasonis) (protein)
chain: KTSSTQLPTIDAISSVADLTNAVNGVYEQQATEVGSYGAEFTLLADLRSGDFQSISTVNHAGPMYRYQTGKNDEMVYSFYKLFYNSLARLNNVLAAAENLEGADVDILKGELYAMRALYHFDLARVFAKLPSTTDMNDLGIVLSTEVYPTDYIGTRATLQQTYDQILKDIETALPLLSKDKQTGHINYWGALAIRARAYLYLEKNKEALADCKEIIASSPYKLYTRDEYIGAWDKEGTNEAIFEILVTPNYNAQRNSIGYFTHASGYGECAATESFLEELAKHPGDIRTELFAKETDNGYDGTYPQKYKGRDGQIYVNNPKVVRLSEVYLIAAEAALKAGDTSAAAGYMNTLRKNRIENYTDVASITLDDILLERRLELFTEGHTAWDAWRNGKSVNNKFVGEVKPGDYRTIMAIPIGEITVSRGQLIQNPGY
As for B1, the “glycan array binding signal (z-score)” value was -0.216 in test [1]; 0.178 in [2]; 0.196 in [3]; -0.148 in test [4]; -0.221 in test [5]; 1.54 in the test with Fuc(a1-2)[Gal(a1-3)]Gal. For the same molecule, the “glycan array binding signal (z-score)” value is 0.753 in test [6]; -0.41 in test [7]; 7.24 with Fuc(a1-4)GlcNAc; 0.21 in test [8]; 0.63 in test [9]; -0.152 with Gal(a1-3)GalNAc. Also, the “glycan array binding signal (z-score)” value is 0.514 in test [10]; 0.043 in test [11]; 1.83 in [12]; -0.317 in test [13]; 2.12 in test [14]; -0.575 in test [15]. In addition, the “glycan array binding signal (z-score)” value in [16] came out at 2.2; in test [17] it was 2.48; in [18], 2.11; in test [19], 0.035.
